# Screening results deposited in PubChem by National Center for Advancing Translational Sciences (NCATS).
# Most compounds without a hit are left out; they make up all but 21% or so of the library.
# ClpP mod: qHTS Assay for Activators of ClpP | ATP-dependent Clp protease proteolytic subunit (Bacillus subtilis (strain 168)), P80244 | purified B. subtilis ClpP, FRET peptide cleavage, 20 min | Potency, µM (titrated, usually from 57.5 µM) | 1.9% of 340,000 active | AID 651965, 2013; active = well fitted falling curve with a large enough effect; inconclusive = small, poorly fitted or top-dose-only effect; inactive = no such curve, though single readings can be large or run the other way; note: the source files actives as falling curves though it sought activators and does not explain the sign; nearly all actives have a fitted effect of over 65% in size
#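 ClpP 10 microg/mL final, pH 8 Tris/KCl buffer with BSA, glycerol, Tween-20; compound pinned in; FRET-FV substrate; RT 20 min; Ex320/Em430; ΔFRET vs ADEP 5.8 microM, DMSO, no enzyme.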
# D3 antag: D3 dopamine receptor (human) antagonism. D3R cells, DiscoveRx beta-arrestin luminescence, antagonist mode; active compounds read low. max response, negative = inhibition, %. 2.5% of 360,000 active; in the data active = max response below about -50%; inconclusive = no clear call, values can overlap the other calls
#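 Cells expressing the human receptor were seeded at 1500 cells/well, incubated overnight at 37 degrees C in 5% CO2, then exposed to library compounds with dopamine controls for 90 minutes at 37 degrees C before luminescent detection.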
# TDP1 cell CPT: DT40-hTDP1 cell growth loss with CPT; chicken DT40 Tdp1-/-;hTDP1 cells + 20 nM CPT, ATP luminescence, 48 h; Potency, µM (titrated, usually from 46.2 µM), most hits filed as inhibitors; 12% of 420,000 active; AID 686979; note: nearly all actives have a fitted effect of over 55% in size
#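 Cell growth measured by CellTiter-Glo luminescence after a minimum 48 h, 37 C compound exposure with 20 nM CPT in Tdp1-knockout DT40 cells stably expressing hTDP1, seeded 400/well; qHTS titration format.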
# DRD3 agonist: D3 dopamine receptor (human) agonism | 0.58% of 410,000 active | P35462 | D3R DiscoveRx beta-arrestin cells, luminescence, 90 min | AID 652048 | max activation, %; in the data active = max activation above about 30%
#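 Agonist mode: compounds and dopamine controls were applied to plated cells for 90 min at 37 degrees C after an overnight attachment at 1500 cells/well. Luminescent read-out followed 30 - 60 minutes at room temperature with DiscoveRx detection reagent.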
# IL1B secr inh: inhibitors of inflammasome signaling (IL-1 beta secretion); THP-1 LPS/ATP IL-1B secretion, AlphaLISA, 16 h; active compounds read low; activity change, % at 57.5 µM; 4.7% of 360,000 active; in the data active = activity change below about -50%; inconclusive = mostly about -30% to -49%
#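 THP-1 cells pretreated 1 hr with compounds (up to 57.5 uM final), then stimulated with LPS (250 ng/mL final) plus ATP (1.25 mM final); secreted IL-1B measured by AlphaLISA after 16 hr, decreased signal indicating inhibition.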
# DT40 TDP1 no CPT: qHTS for Inhibitors of human tyrosyl-DNA phosphodiesterase 1 (TDP1): qHTS in cells in absence of CPT; DT40 Tdp1-/- hTDP1 cells, no CPT, ATP luminescence, 48 h; Potency, µM (top dose mostly 46.2 µM), hits mostly inhibitors; 15% of 420,000 active; AID 686978, 2013; note: nearly all actives have a fitted effect of over 55% in size
#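 Stably hTDP1-transfected Tdp1-null chicken DT40 cells were treated with library compounds minus camptothecin and grown for at least 48 hr at 37 °C, after which cellular ATP was quantified by luminescence.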
# A number is an active result; . = inactive; ? = inconclusive; / = no result given. Unless noted, calls come from the whole dose curve; as a rule, active = well fitted inhibition curve with a large enough effect; inconclusive = small, poorly fitted or top-dose-only effect; inactive = flat fitted curve, though single readings scatter.
SMILES,ClpP mod,D3 antag,TDP1 cell CPT,DRD3 agonist,IL1B secr inh,DT40 TDP1 no CPT
CCCN1CCN(C(=O)Cn2ncc3c4ccccc4n(Cc4cccc(Cl)c4)c3c2=O)CC1,.,/,13µM,.,/,12µM
O=C(COc1ccccc1C(=O)Nc1ccccc1)Nc1cccc([N+](=O)[O-])c1,.,/,13µM,/,/,?
O=C(NCC1CCC2(CCN(Cc3cccc4cccnc34)CC2)O1)c1ccco1 (stereo not drawn),/,/,.,/,/,.
CCCC1(C(=O)OC)NC(c2ccc(OC)c(OC)c2)C2C(=O)N(c3cccc(C(C)=O)c3)C(=O)C21 (stereo not drawn),/,.,.,.,.,.
Cc1cccc(NC(=S)N=Nc2c(O)n(C)c3ccc(S(=O)(=O)N4CCOCC4)cc23)c1,.,.,3.66µM,.,.,3.26µM
O=C(Nc1ccccc1)OC(CN1CCCCC1)C(F)(F)F (stereo not drawn),.,.,.,.,.,.
CN(c1ccccc1)S(=O)(=O)c1cccc(NC(=O)CSc2nnc(N)s2)c1,.,.,8.2µM,.,.,8.2µM
CCOC(=O)CSc1nnc(NCC(=O)OC(C)C)c(=O)[nH]1,.,.,10µM,.,.,23µM
CCC(Sc1ncc(S(=O)(=O)c2ccc(Cl)cc2)c(=O)[nH]1)C(=O)Nc1ccc(OC)cc1 (stereo not drawn),.,/,/,.,/,/
Cc1cc(Br)ccc1OCCCCN1CCCCC1,/,-51,?,.,-58,?
CC(=O)Nc1cccc(-c2ccnc3c2CC(C(=O)Nc2cccc(NS(C)(=O)=O)c2)O3)c1 (stereo not drawn),.,.,.,.,.,.
O=C(NCc1ccccc1)C(=O)Nc1nc(C23CC4CC(CC(C4)C2)C3)cs1,.,.,23.1µM,.,.,?
O=C(CC1CCCCC1)NCc1nc(-c2ccccc2)no1,.,.,.,.,.,.
O=C(Nc1ccc(Cl)cc1)c1cc2c(Cl)nc3ccccc3c2s1,.,/,.,.,/,.
COc1ccc(CNc2nc(NCc3ccc(OC)c(OC)c3)n(C(=O)c3cccs3)n2)cc1OC,.,.,16.4µM,45.4,?,14.6µM
COc1ccc(OC)c(-c2cc(C(=O)N/N=C/c3cc(OC)c(OC)cc3OC)c3ccccc3n2)c1,/,.,16.4µM,.,?,9.2µM
FC(F)(F)c1nnc(-c2ccccc2)nc1Oc1ccc(Cl)cc1Cl,.,.,?,.,-77,?
CC1=C(c2ccc(C)cc2)S(=O)(=O)NC1=NCCCN1CCN(c2ccccc2F)CC1,.,/,?,.,/,16.4µM
CC(C)Oc1ccc(CNC(=O)c2cccc(NC(=O)N3CCSc4ncccc43)c2)cc1,?,/,?,.,/,21µM
O=C(Nc1ccc(Cl)c(Cl)c1)C1CCN(C(=O)c2ccco2)CC1,.,-81,16µM,.,.,15µM
O=[N+]([O-])c1ccc(-c2c(-c3ccccc3)ncc3cc(F)ccc23)cc1,.,.,15µM,.,.,18µM
CCc1ccc(CN2C(=O)c3ccccc3C2C(=O)NC2CCCCCC2)cc1 (stereo not drawn),.,/,.,.,/,.
O=C(Cn1c(=O)n(-c2ccc(Cl)cc2)c(=O)c2oc3ccccc3c21)Nc1ccccc1,?,/,?,.,/,?
NC(=O)c1ccsc1NC(=O)c1ccc(S(=O)(=O)N2CCCC2)cc1,.,.,?,.,.,?
CC(C)(C)Cc1c(-c2ccc(F)cc2)nc2ccc(Cl)cn12,.,.,?,.,.,20.6µM
SMILES,ClpP mod,D3 antag,TDP1 cell CPT,DRD3 agonist,IL1B secr inh,DT40 TDP1 no CPT
Cc1cc(C2=NNC(=NC3CC3)SC2)c(C)n1-c1ccccc1,.,.,?,.,.,23.1µM
CCc1ccc(S(=O)(=O)/N=C2\C=C(Nc3ccc(O)cc3)C(=O)c3ccccc32)cc1,/,-90,4.1µM,.,-103,3.3µM
Cc1ccccc1NC(=S)NC(=O)c1cc(-c2ccccc2)nc2ccccc12,.,.,?,.,.,?
CC(=O)Nc1ccc(CNc2nc(NC(C)C)nc3cc(-c4ccccc4)sc23)cc1,?,.,3.66µM,.,-113.7,4.11µM
Cc1ccccc1N1CCN(CCCN2C(=O)CC(=C(c3ccccc3)c3ccccc3)C2=O)CC1,.,?,?,.,.,23µM
COc1ccc([N+](=O)[O-])cc1NCC(=O)Nc1cc(S(=O)(=O)N2CCCCC2)ccc1C,.,.,15µM,.,.,23µM
Cc1ccc(S(=O)(=O)N2CCC(C(=O)NCCCN3CCCC3=O)CC2)cc1C,.,.,.,.,.,.
CCOC(=O)c1ccc(CN(Cc2ccccc2)S(=O)(=O)c2ccc(C)cc2)cc1,.,/,29µM,.,/,16µM
COc1ccccc1CNC(=O)CCCc1ccccc1,.,.,.,.,.,.
CCN(CC)S(=O)(=O)c1ccc(N2CCOCC2)c(NC(=O)c2c3c(nc4ccccc24)CCC3)c1,.,.,15µM,.,.,15µM
CCCCN(CC)S(=O)(=O)c1ccc2c(c1)n(C)c(=O)c(=O)n2C,.,.,.,.,.,.
Cc1ccccc1[C@H](NC1c2ccccc2C=Cc2ccccc21)P(=O)(c1ccccc1)c1ccccc1,.,-56,?,.,-74,?
Cc1c(NC(=O)Nc2ccccc2C(F)(F)F)sc2nc3n(c(=O)c12)CCC(C)CC3 (stereo not drawn),.,/,21µM,.,/,13µM
NC(N)=Nc1nc(-c2ccccc2)c2ccccc2n1,/,.,26µM,.,/,15µM
O=C(O)CC1(CC(=O)Nc2ccc(C(F)(F)F)cc2)CCCC1,/,.,.,.,.,.
CN(C)c1ccc(C=O)c(O)c1,.,/,.,/,/,.
Cc1ccc(C)c(N2CCN(CCCNC(=O)Cn3c(-c4cccs4)cc4ccccc43)CC2)c1,28µM,/,5.2µM,.,/,2.9µM
Cc1ccc2c(c1)NC(=O)C(CC(=O)NCCCN1CCN(c3cc(C)ccc3C)CC1)O2 (stereo not drawn),.,?,8.2µM,.,.,7.31µM
Cc1cccc(CN2CCN(C3CN(Cc4cn(Cc5ccccc5)nn4)S(=O)(=O)C3)CC2)c1 (stereo not drawn),.,.,?,.,.,?
CC1CN(S(=O)(=O)c2ccc(C(=O)N(CCCN(C)C)c3nc4cc5c(cc4s3)OCCO5)cc2)CC(C)O1 (stereo not drawn),.,.,.,.,?,.
CCOC(=O)C1=C(COC(=O)/C=C/c2cccc(OC)c2OC)NC(=O)NC1C (stereo not drawn),.,.,.,.,.,.
CCOc1ccc(NC(=O)C2CCC(CNc3c(N4CCC(C)CC4)c(=O)c3=O)CC2)cc1 (stereo not drawn),/,.,.,.,.,.
CCCCOc1ccc(CNC(=O)CCCN2C(=O)CSc3c2c(C)nn3-c2ccccc2)cc1,.,/,18µM,.,/,13µM
